# From PubChem BioAssay (NCI)
# About 83,000 compounds went through this panel and 20% of them were active in at least one assay; those are over-represented in the sample as a whole.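 48-hour exposure, single concentration, 96-well plates; percent growth endpoint where 0 means no net growth. Active: below 10.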 A number with no mark means an inactive call. The source made the active and inactive calls.
# Key:
# Experiment in all cases: NCI-60 one-dose screen, 48 h (100 = growth as untreated, 0 = no growth, -100 = all killed)
# Conditions in all cases: 10 µM
# SK-MEL-2 melanoma = system: SK-MEL-2 melanoma
# SN12C renal = system: SN12C renal
# UO-31 renal = system: UO-31 renal
# TK-10 renal = system: TK-10 renal
# ACHN renal = system: ACHN renal
# CAKI-1 renal = system: CAKI-1 renal
# A498 renal = system: A498 renal
# CCRF-CEM leukemia = system: CCRF-CEM leukemia
# MOLT-4 leukemia = system: MOLT-4 leukemia
# SR leukemia = system: SR leukemia
# RPMI-8226 leukemia = system: RPMI-8226 leukemia
# OVCAR-8 ovarian = system: OVCAR-8 ovarian
# OVCAR-4 ovarian = system: OVCAR-4 ovarian
# SK-OV-3 ovarian = system: SK-OV-3 ovarian
# IGROV1 ovarian = system: IGROV1 ovarian
# OVCAR-3 ovarian = system: OVCAR-3 ovarian
# HS 578T breast = system: HS 578T breast
# NCI/ADR-RES ovarian = system: NCI/ADR-RES ovarian
# OVCAR-5 ovarian = system: OVCAR-5 ovarian
Compound,growth (SK-MEL-2 melanoma),growth (SN12C renal),growth (UO-31 renal),growth (TK-10 renal),growth (ACHN renal),growth (CAKI-1 renal),growth (A498 renal),growth (CCRF-CEM leukemia),growth (MOLT-4 leukemia),growth (SR leukemia),growth (RPMI-8226 leukemia),growth (OVCAR-8 ovarian),growth (OVCAR-4 ovarian),growth (SK-OV-3 ovarian),growth (IGROV1 ovarian),growth (OVCAR-3 ovarian),growth (HS 578T breast),growth (NCI/ADR-RES ovarian),growth (OVCAR-5 ovarian)
N=C(N)c1ccc(-c2ccc(-c3cccs3)s2)nc1,97.8%,60.9%,2.6% (active),47.3%,56.7%,34.2%,-25.6% (active),31.6%,17.3%,-9.12% (active),-24.2% (active),55.7%,34.7%,63.4%,70.4%,38.6%,80.1%,84.8%,
Oc1ccccc1-c1nnc(Cn2c(Cc3cccc4ccccc34)nc3ccccc32)o1,83.1%,94.5%,63%,99.2%,93.9%,94.3%,106%,99.4%,90.9%,94.8%,95.8%,101%,99.2%,98.7%,111%,101%,,93.8%,
N#CCC1CCCC1,120%,94%,97%,104%,98.1%,89.9%,91%,92%,112%,81.6%,97.2%,98.9%,95.7%,104%,118%,121%,,101%,105%
CC(C)=C1CCC(C)C/C1=N\N=C(N)N (stereo not given),102%,103%,81.3%,98.3%,105%,93.3%,88.6%,86.9%,98.8%,,96.7%,104%,107%,106%,98.6%,113%,105%,101%,110%
O=NN(CCCl)C(=O)NCc1ccc(-c2ccc(CNC(=O)N(CCCl)N=O)cc2)cc1,95.1%,97.8%,67.7%,105%,,96.6%,102%,93.3%,82.3%,-5.09% (active),93.5%,94%,114%,95.8%,66.6%,115%,116%,100%,115%
COc1ccc(C2CC(c3ccc(-c4ccccc4)cc3)=NN2c2ccc(S(N)(=O)=O)cc2)cc1 (stereo not given),90.3%,52.6%,50%,65.4%,74.7%,45.2%,98%,51.7%,54.8%,,57.2%,70.2%,70%,79.5%,46.3%,89.9%,85.5%,60.7%,90%
Cc1cccc2c(Nc3ccc(NS(C)(=O)=O)cc3)c3ccc([N+](=O)[O-])cc3nc12,-19.1% (active),7.61% (active),10.5%,20.7%,,6.69% (active),-11.2% (active),-9.83% (active),-5.36% (active),2.56% (active),0.668% (active),2.24% (active),16.6%,38.3%,-27.4% (active),-28.9% (active),56.6%,66.6%,49.9%
COc1ccc(CSc2nc3cc(OC)c(OC)cc3c(=O)n2-c2ccc(OC)cc2OC)cc1,91.5%,90.1%,55.4%,108%,94%,68.7%,,92.7%,79.4%,59.5%,63.7%,89.2%,83.2%,114%,86.1%,92.1%,86.7%,79.5%,
COc1ccc(-c2[nH]ncc2/C=C/c2cc(C(F)(F)F)[nH]c(=O)n2)cc1,82.9%,96.2%,87.1%,94.8%,,102%,89.3%,73%,86%,71.9%,96.5%,102%,93.6%,100%,93.1%,95.1%,106%,105%,100%
